The text below walks through data of paper PMC7862700, “An all-to-all approach to the identification of sequence-specific readers for epigenetic DNA modifications on cytosine”.

Common to all, as to assay: DAPPL (digital affinity profiling via proximity ligation, sequencing); 10 mM Tris-HCl pH 7.5, 50 mM NaCl, 1 mM DTT, 4% glycerol, room temperature, 30 min; GST-TFs on glutathione beads, 16-mer random dsDNA library, 0.1% formaldehyde crosslink after washing; high values mean tight binding
Holding throughout (conditions): protein: recombinant; tags: N-terminal GST; dsDNA, one strand shown

For experiment [1], the target named is T1, ERF (Homo sapiens, UniProt P50548 1-548).
T1 sequence: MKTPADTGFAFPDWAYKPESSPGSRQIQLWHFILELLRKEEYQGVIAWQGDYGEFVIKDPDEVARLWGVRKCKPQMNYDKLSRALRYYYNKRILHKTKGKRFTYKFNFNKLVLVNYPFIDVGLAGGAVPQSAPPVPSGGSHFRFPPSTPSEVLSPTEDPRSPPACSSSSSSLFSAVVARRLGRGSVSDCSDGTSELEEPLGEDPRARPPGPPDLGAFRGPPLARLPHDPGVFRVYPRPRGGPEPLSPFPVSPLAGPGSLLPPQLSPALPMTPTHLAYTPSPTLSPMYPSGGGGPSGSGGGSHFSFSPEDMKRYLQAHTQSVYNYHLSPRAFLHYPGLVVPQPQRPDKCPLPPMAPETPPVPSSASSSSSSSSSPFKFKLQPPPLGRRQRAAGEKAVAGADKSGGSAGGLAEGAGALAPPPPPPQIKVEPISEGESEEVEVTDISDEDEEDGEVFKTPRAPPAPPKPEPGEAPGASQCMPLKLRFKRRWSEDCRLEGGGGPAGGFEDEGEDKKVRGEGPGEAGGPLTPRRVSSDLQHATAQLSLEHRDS
Summed up: (§1)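 In yeast, human transcription factors were expressed with a GST fusion, then pulled down on glutathione beads and given DNA barcodes. Pooled with a tag-only sample, they were exposed to 200 nmole of a 16-mer random double-stranded DNA library (Tris/NaCl/DTT/glycerol buffer, room temperature, 30 min), washed, crosslinked with 0.1% formaldehyde, proximity-ligated using BsaI/T4 ligase for 1 h at 37 °C, PCR-amplified and read on an Illumina NextSeq500. Each hexamer's frequency of reads for a factor, divided by the matching frequency for the tag-only sample, gives the binding signal.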

For experiment [2], the target named is T2, ETV3L (Homo sapiens, UniProt Q6ZN32 1-361).
T2 sequence: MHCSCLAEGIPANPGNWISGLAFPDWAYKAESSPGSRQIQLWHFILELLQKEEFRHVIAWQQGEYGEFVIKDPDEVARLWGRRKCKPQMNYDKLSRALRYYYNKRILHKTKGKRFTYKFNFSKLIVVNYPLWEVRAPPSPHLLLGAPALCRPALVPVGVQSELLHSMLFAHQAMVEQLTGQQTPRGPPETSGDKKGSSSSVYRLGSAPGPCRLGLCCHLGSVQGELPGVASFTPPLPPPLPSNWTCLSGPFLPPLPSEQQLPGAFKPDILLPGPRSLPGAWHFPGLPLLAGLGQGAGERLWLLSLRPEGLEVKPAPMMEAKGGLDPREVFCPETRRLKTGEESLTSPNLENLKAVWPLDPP
Summed up: as §1

Experiment [3] concerns the target T3, ETS2 (Homo sapiens, UniProt P15036 1-469).
T3 sequence: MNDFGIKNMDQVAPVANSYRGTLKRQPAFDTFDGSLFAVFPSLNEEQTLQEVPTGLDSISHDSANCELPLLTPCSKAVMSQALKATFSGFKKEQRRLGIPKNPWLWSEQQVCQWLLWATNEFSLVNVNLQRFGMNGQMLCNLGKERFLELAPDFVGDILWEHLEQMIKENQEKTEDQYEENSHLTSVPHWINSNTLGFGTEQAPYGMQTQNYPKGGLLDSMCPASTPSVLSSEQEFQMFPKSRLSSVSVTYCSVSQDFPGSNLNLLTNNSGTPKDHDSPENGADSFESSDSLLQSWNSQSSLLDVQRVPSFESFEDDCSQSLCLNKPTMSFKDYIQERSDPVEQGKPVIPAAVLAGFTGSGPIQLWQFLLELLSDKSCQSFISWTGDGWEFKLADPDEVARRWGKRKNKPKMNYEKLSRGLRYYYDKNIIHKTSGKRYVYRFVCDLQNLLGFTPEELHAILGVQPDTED
Summed up:
as §1

In experiment [4] the target is T4, SPDEF (Homo sapiens, UniProt O95238 1-335).
T4 sequence: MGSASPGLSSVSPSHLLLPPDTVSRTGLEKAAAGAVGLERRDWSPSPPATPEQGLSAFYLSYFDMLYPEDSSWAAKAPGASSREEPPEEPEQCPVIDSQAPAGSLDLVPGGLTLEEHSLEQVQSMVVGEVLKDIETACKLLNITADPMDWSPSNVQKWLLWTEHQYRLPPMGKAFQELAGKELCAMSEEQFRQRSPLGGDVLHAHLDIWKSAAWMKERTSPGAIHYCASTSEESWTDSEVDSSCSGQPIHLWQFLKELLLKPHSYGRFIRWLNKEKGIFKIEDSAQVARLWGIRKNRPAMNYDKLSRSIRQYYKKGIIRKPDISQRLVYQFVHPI
Summed up:
as §1

Experiment [5] has as its target T5, ETV7 (Homo sapiens, UniProt Q9Y603 1-341).
T5 sequence: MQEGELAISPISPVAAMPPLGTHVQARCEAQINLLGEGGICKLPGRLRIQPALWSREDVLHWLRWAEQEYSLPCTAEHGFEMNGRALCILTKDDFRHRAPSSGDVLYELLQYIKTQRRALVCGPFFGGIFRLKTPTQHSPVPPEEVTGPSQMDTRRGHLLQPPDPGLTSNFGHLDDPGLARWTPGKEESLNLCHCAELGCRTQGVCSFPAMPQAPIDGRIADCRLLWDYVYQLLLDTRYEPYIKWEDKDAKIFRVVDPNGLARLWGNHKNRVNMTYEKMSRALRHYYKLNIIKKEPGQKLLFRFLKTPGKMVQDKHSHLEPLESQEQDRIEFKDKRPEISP
Summed up: as §1

Experiment [6] has as its target T6, ELF5 (Homo sapiens, UniProt Q9UKW6-2 1-255).
T6 sequence: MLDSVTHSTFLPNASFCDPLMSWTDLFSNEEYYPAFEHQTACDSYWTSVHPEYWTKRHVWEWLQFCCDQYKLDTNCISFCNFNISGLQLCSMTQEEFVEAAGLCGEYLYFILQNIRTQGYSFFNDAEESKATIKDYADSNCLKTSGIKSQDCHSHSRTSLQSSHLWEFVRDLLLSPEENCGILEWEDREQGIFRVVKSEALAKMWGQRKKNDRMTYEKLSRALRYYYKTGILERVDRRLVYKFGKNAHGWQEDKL
Summed up: as §1

In experiment [7] the target is T7, ETV3 (Homo sapiens, UniProt P41162-2 1-143).
T7 sequence: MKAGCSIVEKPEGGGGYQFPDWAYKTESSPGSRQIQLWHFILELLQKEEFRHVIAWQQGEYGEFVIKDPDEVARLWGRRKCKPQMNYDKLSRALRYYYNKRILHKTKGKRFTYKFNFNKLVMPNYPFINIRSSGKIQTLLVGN
Summed up:
as §1

The target of experiment [8] is ETV6 (Homo sapiens, UniProt P41212 1-452). Summed up:
as §1

Sequence of ETV6 (P41212 whole entry): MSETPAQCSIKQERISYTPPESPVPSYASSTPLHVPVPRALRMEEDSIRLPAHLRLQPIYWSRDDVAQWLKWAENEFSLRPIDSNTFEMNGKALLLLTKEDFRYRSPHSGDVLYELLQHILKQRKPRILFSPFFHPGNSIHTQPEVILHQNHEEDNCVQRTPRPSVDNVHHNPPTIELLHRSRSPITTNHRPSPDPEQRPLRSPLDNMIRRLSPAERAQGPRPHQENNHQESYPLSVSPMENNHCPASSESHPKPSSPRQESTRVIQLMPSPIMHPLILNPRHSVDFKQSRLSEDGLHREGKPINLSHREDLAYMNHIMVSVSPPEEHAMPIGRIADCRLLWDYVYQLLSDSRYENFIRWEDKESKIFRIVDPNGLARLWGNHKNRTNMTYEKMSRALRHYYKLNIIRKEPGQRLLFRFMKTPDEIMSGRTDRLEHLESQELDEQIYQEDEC

As for CGCTTT, the binding signal in experiment [1] is 1.24 fold enrichment (6-mer frequency, TF over GST control); in experiment [2] it was 1.26 fold enrichment (6-mer frequency, TF over GST control); in experiment [3] it was 1.36 fold enrichment (6-mer frequency, TF over GST control); in experiment [4], 1.2 fold enrichment (6-mer frequency, TF over GST control); in experiment [5], 1.4 fold enrichment (6-mer frequency, TF over GST control); in experiment [6], 1.25 fold enrichment (6-mer frequency, TF over GST control). Also, the binding signal in experiment [7] was 1.3 fold enrichment (6-mer frequency, TF over GST control); in experiment [8] it was 1.31 fold enrichment (6-mer frequency, TF over GST control).

In the case of ATTTCC, the binding signal is 3.64 fold enrichment (6-mer frequency, TF over GST control) in experiment [1]; 3.98 fold enrichment (6-mer frequency, TF over GST control) in experiment [2]; 4.24 fold enrichment (6-mer frequency, TF over GST control) in experiment [3]; 3.68 fold enrichment (6-mer frequency, TF over GST control) in experiment [4]; 3.78 fold enrichment (6-mer frequency, TF over GST control) in experiment [5]; 6.17 fold enrichment (6-mer frequency, TF over GST control) in experiment [6]. The binding signal in experiment [7] was 4.45 fold enrichment (6-mer frequency, TF over GST control); in experiment [8] it was 4.99 fold enrichment (6-mer frequency, TF over GST control).

With TTCGTC, the binding signal in experiment [1] was 1.36 fold enrichment (6-mer frequency, TF over GST control); in experiment [2] it was 1.23 fold enrichment (6-mer frequency, TF over GST control); in experiment [3], 1.31 fold enrichment (6-mer frequency, TF over GST control); in experiment [4], 1.29 fold enrichment (6-mer frequency, TF over GST control); in experiment [5] it was 1.22 fold enrichment (6-mer frequency, TF over GST control); in experiment [6], 1.18 fold enrichment (6-mer frequency, TF over GST control). In addition, the binding signal is 1.31 fold enrichment (6-mer frequency, TF over GST control) in experiment [7] and 1.23 fold enrichment (6-mer frequency, TF over GST control) in experiment [8].

For the sequence CGCCTT, the binding signal in experiment [1] was 1.35 fold enrichment (6-mer frequency, TF over GST control); in experiment [2], 1.29 fold enrichment (6-mer frequency, TF over GST control); in experiment [3], 1.3 fold enrichment (6-mer frequency, TF over GST control); in experiment [4], 1.3 fold enrichment (6-mer frequency, TF over GST control); in experiment [5], 1.34 fold enrichment (6-mer frequency, TF over GST control); in experiment [6], 1.52 fold enrichment (6-mer frequency, TF over GST control). The binding signal was 1.45 fold enrichment (6-mer frequency, TF over GST control) in experiment [7] and 1.52 fold enrichment (6-mer frequency, TF over GST control) in experiment [8].

Regarding ACGTCC, the binding signal is 1.49 fold enrichment (6-mer frequency, TF over GST control) in experiment [1]; 1.59 fold enrichment (6-mer frequency, TF over GST control) in experiment [2]; 1.64 fold enrichment (6-mer frequency, TF over GST control) in experiment [3]; 2.11 fold enrichment (6-mer frequency, TF over GST control) in experiment [4]; 1.61 fold enrichment (6-mer frequency, TF over GST control) in experiment [5]; 1.77 fold enrichment (6-mer frequency, TF over GST control) in experiment [6]. For the same sequence, the binding signal in experiment [7] was 1.61 fold enrichment (6-mer frequency, TF over GST control); in experiment [8] it was 1.74 fold enrichment (6-mer frequency, TF over GST control).

As for GCACTA, the binding signal is 1.19 fold enrichment (6-mer frequency, TF over GST control) in experiment [1]; 1.23 fold enrichment (6-mer frequency, TF over GST control) in experiment [2]; 1.21 fold enrichment (6-mer frequency, TF over GST control) in experiment [3]; 1.16 fold enrichment (6-mer frequency, TF over GST control) in experiment [4]; 1.2 fold enrichment (6-mer frequency, TF over GST control) in experiment [5]; 1.1 fold enrichment (6-mer frequency, TF over GST control) in experiment [6]. Besides, the binding signal in experiment [7] is 1.22 fold enrichment (6-mer frequency, TF over GST control); in experiment [8], 1.09 fold enrichment (6-mer frequency, TF over GST control).

With CTCCTT, the binding signal in experiment [1] is 1.86 fold enrichment (6-mer frequency, TF over GST control); in experiment [2], 1.76 fold enrichment (6-mer frequency, TF over GST control); in experiment [3] it was 1.76 fold enrichment (6-mer frequency, TF over GST control); in experiment [4] it was 1.64 fold enrichment (6-mer frequency, TF over GST control); in experiment [5] it was 1.75 fold enrichment (6-mer frequency, TF over GST control); in experiment [6], 1.89 fold enrichment (6-mer frequency, TF over GST control). For the same sequence, the binding signal is 1.95 fold enrichment (6-mer frequency, TF over GST control) in experiment [7] and 1.76 fold enrichment (6-mer frequency, TF over GST control) in experiment [8].

Take ATGTTC: the binding signal was 1.27 fold enrichment (6-mer frequency, TF over GST control) in experiment [1]; 1.31 fold enrichment (6-mer frequency, TF over GST control) in experiment [2]; 1.25 fold enrichment (6-mer frequency, TF over GST control) in experiment [3]; 1.3 fold enrichment (6-mer frequency, TF over GST control) in experiment [4]; 1.3 fold enrichment (6-mer frequency, TF over GST control) in experiment [5]; 1.32 fold enrichment (6-mer frequency, TF over GST control) in experiment [6]. Moreover, the binding signal in experiment [7] was 1.34 fold enrichment (6-mer frequency, TF over GST control); in experiment [8] it was 1.18 fold enrichment (6-mer frequency, TF over GST control).

In the case of CCTTAG, the binding signal in experiment [1] is 1.22 fold enrichment (6-mer frequency, TF over GST control); in experiment [2], 1.26 fold enrichment (6-mer frequency, TF over GST control); in experiment [3] it was 1.27 fold enrichment (6-mer frequency, TF over GST control); in experiment [4], 1.24 fold enrichment (6-mer frequency, TF over GST control); in experiment [5], 1.21 fold enrichment (6-mer frequency, TF over GST control); in experiment [6] it was 1.29 fold enrichment (6-mer frequency, TF over GST control). Also, the binding signal was 1.27 fold enrichment (6-mer frequency, TF over GST control) in experiment [7] and 1.23 fold enrichment (6-mer frequency, TF over GST control) in experiment [8].
